For experiment [1], the target named is Peroxisome proliferator-activated receptor gamma (Homo sapiens) (UniProt P37231). In words: qHTS assay for small molecule antagonists of peroxisome proliferator-activated receptor gamma signaling (AID 588537; active = well fitted inhibition curve with a large enough effect in the signal ratio, with a control signal flat, not every such curve was filed as active; the % refers to the signal ratio;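 also: reporter cells co-stimulated with 50 nM rosiglitazone agonist during compound treatment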). A digest of the protocol:
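Fluorescence at 460 and 530 nm (405 nm excitation) reported beta-lactamase cleavage of CCF4 after 2 h room-temperature loading. HEK293 reporter cells in 1% charcoal/dextran-treated FBS had received compound and rosiglitazone for 16 h.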

The nature of experiment [2]: qHTS assay for small molecule disruptors of the mitochondrial membrane potential - 1 hr assay (AID 651754; calls by dose curve; also: nearly all actives have a fitted effect of over 35% in size). A digest of the protocol:
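Mitochondrial potential in living HepG2 cells after 1 hr compound treatment at 37C was read with Mito-MPS dye added for a further 30 min. Red aggregate and green monomer fluorescence were measured; loss of potential leaves dye as cytoplasmic monomers.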
For orientation: qHTS replaces the single test concentration by a dilution series.

The target in experiment [3] is Peroxisome proliferator-activated receptor delta (Homo sapiens) (UniProt Q03181). In words: qHTS assay for small molecule antagonists of peroxisome proliferator-activated receptor delta signaling (AID 588535; active = well fitted inhibition curve with a large enough effect in the signal ratio, with a control signal flat, not every such curve was filed as active; the % refers to the signal ratio; also: potency is read from the fitted curve at half-maximal effect). A digest of the protocol: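 Fluorescence from CCF4-loaded GeneBLAzer PPAR-delta-UAS-bla HEK293T cells (2 hrs RT loading) quantified reporter inhibition after an 18 hr, 37 C compound exposure across a titration.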

Experiment [4] is described as follows: Cell Viability - BJ (AID 421; calls by dose curve;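 also: potency is read from the fitted curve at half-maximal effect; cells exposed to compound for 40 hours at 37 °C before readout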). As to conditions: BJ fibroblast viability, qHTS. Summed up: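 Cytotoxicity as drop in intracellular ATP (CellTiter-Glo, 20 min RT) after 40 hr compound exposure of BJ fibroblasts at 37 °C. Titrations scaled between DMSO and 100 uM tamoxifen, Hill-fitted for AC50.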
The target of experiment [5] is Androgen receptor (Homo sapiens) (UniProt P10275). In words: qHTS assay for small molecule antagonists of androgen receptor signaling (AID 588516; active = well fitted curve in the direction sought with a large enough effect in the signal ratio, with a control signal flat, not every such curve was filed as active; the % refers to the signal ratio). A digest of the protocol: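 AR-UAS-bla GripTite HEK 293 cells (2000/well) treated with compound titrations plus 10 nM R1881 for 16 h at 37C. Beta-lactamase read by CCF4 FRET (460/530 nm); IC50 from Hill fits, normalized to R1881 and DMSO control wells.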

Experiment [6] can be described thus: qHTS screen for small molecules that inhibit ELG1-dependent DNA repair: Hit Confirmation with 5FU Viability (AID 624250).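 Also: ELG1-luc HEK293T cells cotreated with 5-fluorouridine at 10 µM final; potency is read from the fitted curve at half-maximal effect.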 As to conditions: cell viability with 5-FU. From the text:
(§1) Cancer cells divide rapidly compared to normal cells in the body. During cell division, cancer cells need to duplicate their genome by DNA replication. The failure of genome duplication leads to cancer cells' death. Therefore, inhibitors of DNA replication could specifically kill cancer cells. Based on this concept, many chemotherapeutic agents were developed and have been used to treat cancer patients. However, there are a limited number of agents available in the clinical setting, and some of those that do exist have low efficacy and severe side effects. Therefore, if we can find the compounds that effectively block DNA replication either by directly damaging DNA or by inhibiting other cellular mechanisms, the options for cancer treatment will be broadened. With this in mind, we developed a quantitative high-throughput ELG1-luciferase reporter gene assay. Small molecules that specifically block ELG1 function in response to DNA damage can be identified by monitoring the suppression of luciferase activity. […]
ELG1-luc HEK293T cells will be seeded in 1536-well plates at a density of 2,000 cells/well. […] 16 hours following the addition of the compounds, cell viability will be measured using Cell Titer Glo.

Experiment [7] deals with Luciferin 4-monooxygenase (Photinus pyralis) (UniProt P08659). In words: qHTS screen for small molecules that inhibit ELG1-dependent DNA repair: Hit Confirmation in Biochemical Luciferin Assay (AID 624253). Also: series mostly up to about 57 µM.
Excerpt: as §1
3 uL of substrate reagent will be pipetted into each well in 1536-well white, solid-bottom plates using a FRD dispenser, followed by addition of 23 nL of DMSO or compounds by pintool. […] The plates will be read in a ViewLux CCD-based plate reader.

The target of experiment [8] is Alpha-galactosidase (Coffea arabica) (UniProt Q42656). The experiment in a line: Counterscreen for Glucocerebrosidase Inhibitors: qHTS Assay for Coffee Bean alpha-Galactosidase at pH 5.9 (AID 998). Summed up: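 Enzyme 2 nM + cpd (0.7 nM–77 uM titration) + 4-MU-alpha-Gal 80 uM, pH 5.9 citrate/Tween-20, RT 20 min, NaOH/glycine stop pH 10, fluor 365/440. Normalized to no-enzyme and full-activity controls; Hill-fit AC50.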

Molecules are shown by their SMILES. Values without a mark were called inactive. Inconclusive results are not listed. Some of the results follow. Where a call stands in place of a potency, no number is given. Active and inactive are the calls of the source. Unless noted, calls follow the shape of the dose curve; as a rule, active = well fitted curve in the direction sought with a large enough effect; inconclusive = small, poorly fitted or top-dose-only effect, or another doubt; inactive = no such curve, though single readings can be large; an effect the other way counts as inactive or inconclusive.

Peroxisome proliferator-activated receptor delta (Homo sapiens), sequence (Q03181 whole entry, looked up): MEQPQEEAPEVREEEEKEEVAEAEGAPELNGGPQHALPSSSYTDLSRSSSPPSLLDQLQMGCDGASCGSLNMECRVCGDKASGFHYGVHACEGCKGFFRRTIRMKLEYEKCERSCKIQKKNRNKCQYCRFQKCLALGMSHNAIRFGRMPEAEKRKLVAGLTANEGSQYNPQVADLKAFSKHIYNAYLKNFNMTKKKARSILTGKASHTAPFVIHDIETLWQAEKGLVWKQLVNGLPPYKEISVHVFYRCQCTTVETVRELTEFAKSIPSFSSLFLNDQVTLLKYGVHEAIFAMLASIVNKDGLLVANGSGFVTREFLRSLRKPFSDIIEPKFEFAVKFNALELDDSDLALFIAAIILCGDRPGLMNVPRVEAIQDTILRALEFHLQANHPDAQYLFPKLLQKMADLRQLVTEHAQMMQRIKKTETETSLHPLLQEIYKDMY
Androgen receptor (Homo sapiens), sequence (P10275 whole entry, looked up): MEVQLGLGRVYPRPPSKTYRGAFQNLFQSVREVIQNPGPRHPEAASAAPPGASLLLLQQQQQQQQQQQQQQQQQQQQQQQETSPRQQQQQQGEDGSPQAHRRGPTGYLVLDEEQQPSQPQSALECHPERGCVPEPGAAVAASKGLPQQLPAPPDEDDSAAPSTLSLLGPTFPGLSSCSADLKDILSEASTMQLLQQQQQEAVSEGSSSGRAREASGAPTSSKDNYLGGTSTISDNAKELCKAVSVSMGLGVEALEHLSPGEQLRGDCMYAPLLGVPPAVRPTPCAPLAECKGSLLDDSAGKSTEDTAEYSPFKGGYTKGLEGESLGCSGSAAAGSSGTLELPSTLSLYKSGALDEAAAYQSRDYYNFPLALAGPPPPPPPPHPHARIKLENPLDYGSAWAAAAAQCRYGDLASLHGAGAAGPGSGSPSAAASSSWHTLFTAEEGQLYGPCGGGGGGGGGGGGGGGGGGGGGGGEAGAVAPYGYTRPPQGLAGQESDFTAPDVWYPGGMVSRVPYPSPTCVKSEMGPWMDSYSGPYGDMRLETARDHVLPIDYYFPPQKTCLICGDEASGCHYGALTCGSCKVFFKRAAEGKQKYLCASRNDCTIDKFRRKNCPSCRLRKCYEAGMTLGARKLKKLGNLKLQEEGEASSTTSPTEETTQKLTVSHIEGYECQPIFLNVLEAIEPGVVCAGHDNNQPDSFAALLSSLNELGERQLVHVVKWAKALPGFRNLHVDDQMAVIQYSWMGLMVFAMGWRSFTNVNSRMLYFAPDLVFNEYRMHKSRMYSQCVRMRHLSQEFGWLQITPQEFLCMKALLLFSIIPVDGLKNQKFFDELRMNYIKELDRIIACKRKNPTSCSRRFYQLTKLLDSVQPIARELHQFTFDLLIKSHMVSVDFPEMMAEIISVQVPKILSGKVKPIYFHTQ
Alpha-galactosidase (Coffea arabica), sequence (Q42656 whole entry, looked up): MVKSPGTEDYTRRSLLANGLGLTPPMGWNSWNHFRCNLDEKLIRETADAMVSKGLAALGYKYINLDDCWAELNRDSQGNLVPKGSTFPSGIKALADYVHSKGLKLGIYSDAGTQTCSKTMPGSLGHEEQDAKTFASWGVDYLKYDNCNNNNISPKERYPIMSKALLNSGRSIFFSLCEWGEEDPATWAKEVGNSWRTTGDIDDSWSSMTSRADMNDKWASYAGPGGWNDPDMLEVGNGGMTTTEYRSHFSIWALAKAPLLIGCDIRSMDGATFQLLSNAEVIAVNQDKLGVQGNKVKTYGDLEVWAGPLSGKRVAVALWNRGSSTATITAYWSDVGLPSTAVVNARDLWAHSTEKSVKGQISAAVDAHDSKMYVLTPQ
Peroxisome proliferator-activated receptor gamma (Homo sapiens), sequence (P37231 whole entry, looked up): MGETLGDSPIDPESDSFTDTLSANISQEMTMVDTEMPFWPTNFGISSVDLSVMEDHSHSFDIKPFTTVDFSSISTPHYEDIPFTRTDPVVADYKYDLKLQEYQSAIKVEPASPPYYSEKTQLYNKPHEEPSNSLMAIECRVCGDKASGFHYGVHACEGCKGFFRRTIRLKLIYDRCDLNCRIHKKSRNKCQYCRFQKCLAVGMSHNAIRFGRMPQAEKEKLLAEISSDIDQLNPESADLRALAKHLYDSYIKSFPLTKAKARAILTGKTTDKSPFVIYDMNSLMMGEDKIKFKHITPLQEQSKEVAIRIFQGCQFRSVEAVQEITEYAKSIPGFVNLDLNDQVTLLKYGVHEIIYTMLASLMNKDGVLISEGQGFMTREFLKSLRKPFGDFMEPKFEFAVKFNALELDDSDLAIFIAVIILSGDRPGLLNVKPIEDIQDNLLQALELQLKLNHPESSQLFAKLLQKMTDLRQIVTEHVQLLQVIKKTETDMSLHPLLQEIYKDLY

Turning to `COP(=S)(OC)Oc1ccc([N+](=O)[O-])cc1`, the Potency entry in experiment [1] and in experiment [2] was “inactive” in each case.
Take `CCCCCCCCCc1ccc(O)cc1`: in experiment [3], the Potency result is “inactive”.
`C/C=C/c1ccc2c(c1)OCO2`: the Potency in experiment [4] is more than 92 µM.
With `ClC1=C(Cl)C2(Cl)C3C4CC(C5OC45)C3C1(Cl)C2(Cl)Cl` (configuration not stated), the Potency in experiment [4] was more than 92 µM.
Take `O=C1C(Cl)=C(Cl)C(=O)C(Cl)=C1Cl`: the Potency in experiment [3] is 12.6 µM (active).
For the compound `CCS(=O)CCSP(=O)(OC)OC` (configuration not stated), the Potency result in experiment [5] was “inactive”.
With `O=C(O)COc1cc(Cl)c(Cl)cc1Cl`, in experiment [5], the Potency entry was “inactive”.
With `COC1CC(OC2CC[C@@]3(C=O)C4CC[C@]5(C)C(C6=CC(=O)OC6)CC[C@@]5(O)C4CC[C@]3(O)C2)OC(C)C1O` (some centres not stated), the Potency in experiment [6] is 0.706 µM (active). Further, the compound was classed as inactive in experiment [7].
Regarding `CNC(=O)Oc1ccc2c(c1)[C@@]1(C)CCN(C)[C@@H]1N2C`, the compound was called inactive in experiment [8].
Consider `COc1cc([C@H]2c3cc4c(cc3[C@@H](O)[C@@H]3COC(=O)[C@H]23)OCO4)cc(OC)c1OC`, for which the result in experiment [8] was inactive.

The values are drawn from PubChem BioAssay (NCATS).
